The values below come from PubChem BioAssay (NCI).

About 79,000 compounds went through this panel and 15% of them were active in at least one assay; those are over-represented in the sample as a whole. Values without a mark were called inactive. Active and inactive are the calls of the source. Cut-off read from the data, not from the text of the source: active = growth inhibition above about 70%; inactive = the rest.

Assay [1] is described as follows: NCI Yeast Anticancer Drug Screen. Data for the rad50 strain (AID 155).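 Note: 0% = growth of vehicle-only cultures of the same strain.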 The settings on record: S. cerevisiae rad50 strain growth inhibition, hits give high values. Summed up: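 Genetically altered yeast (DNA repair pathway); compound treatment; growth inhibition vs vehicle ctrl.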
A short description of assay [2]: NCI Yeast Anticancer Drug Screen. Data for the mec2-1 strain (AID 157). The note with it: S. cerevisiae mec2-1 strain, hits give high values. In a few lines:
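Readout is yeast growth inhibition, normalised to vehicle-treated controls, in the mec2-1 strain exposed to compound.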

Assay [3] can be described thus: NCI Yeast Anticancer Drug Screen. Data for the sgs1 mgt1 strain (AID 161).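 Note: 0% = growth of cultures given vehicle only.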 The settings on record: S. cerevisiae sgs1 mgt1 strain, hits give high values. In a few lines:
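Compounds are added to genetically altered yeast, and growth is compared with cultures given vehicle alone to give percent inhibition.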

The nature of assay [4]: NCI Yeast Anticancer Drug Screen. Data for the cln2 rad14 strain (AID 165).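 Note: 0% = growth equal to vehicle treated cultures.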 The note with it: S. cerevisiae cln2 rad14 strain, hits give high values. In a few lines:
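Relative to vehicle controls, growth inhibition of compound-treated cln2 rad14 yeast was recorded.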

Assay [5] in a line: NCI Yeast Anticancer Drug Screen. Data for the bub3 strain (AID 167). The settings on record: S. cerevisiae bub3 mutant strain, hits give high values. Summed up: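 Yeast carrying a defined mutation is treated with each compound, and growth is compared with that of vehicle-exposed cells to give inhibition.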
Assay [6] can be described thus: NCI Yeast Anticancer Drug Screen. Data for the mlh1 rad18 strain (AID 175). The settings on record: S. cerevisiae mlh1 rad18 strain growth inhibition, hits give high values. Summed up: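 Test agents were incubated with a yeast strain of defined genotype (DNA damage repair defect). Inhibition of growth was derived by comparison with vehicle-exposed cultures.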
[7] abbreviates: at 5.0 µM (retest, dose inferred, filed as 0.5).
The mark [8] stands for this setting: at 50.0 µM (retest, dose inferred, filed as 5.0).

For `CSC(=S)OC1CC(n2cnc3c(NC(=O)c4ccccc4)ncnc32)OC1CO[Si](C)(C)C(C)(C)C` (stereo unspecified), the growth inhibition in assay [1] (setting [7]) is 1%; in assay [1] (setting [8]) it was -1%; in assay [1] (at 50.0 µM) it was 6.5%; in assay [2] (setting [7]) it was 0%; in assay [2] (setting [8]), 2%; in assay [2] (at 50.0 µM), -3.65%. The growth inhibition in assay [3] (setting [7]) was -1%; in assay [3] (setting [8]) it was 2%; in assay [3] (at 50.0 µM) it was 10.4%; in assay [4] (setting [7]), -1%; in assay [4] (setting [8]), 6%; in assay [4] (at 50.0 µM), 73% (active). In addition, the growth inhibition in assay [5] (setting [7]) was -1%; in assay [5] (setting [8]), -5%; in assay [5] (at 50.0 µM) it was 1.45%; in assay [6] (setting [7]) it was 0%; in assay [6] (setting [8]), -1%; in assay [6] (at 50.0 µM), 16.6%.

Turning to `Cc1ccc([N+](=O)[O-])cc1Cl`, the growth inhibition in assay [1] (setting [7]) is -3%; in assay [1] (setting [8]) it was -4%; in assay [1] (at 50.0 µM), -4.35%; in assay [2] (setting [7]) it was 2%; in assay [2] (setting [8]) it was -2%; in assay [2] (at 50.0 µM), -8.45%. For the same molecule, the growth inhibition in assay [3] (setting [7]) was 1%; in assay [3] (setting [8]), -1%; in assay [3] (at 50.0 µM), -2.6%; in assay [4] (setting [7]), -2%; in assay [4] (setting [8]), -1%; in assay [4] (at 50.0 µM) it was 93.2% (active). The growth inhibition is -3% in assay [5] (setting [7]); -4% in assay [5] (setting [8]); -3.85% in assay [5] (at 50.0 µM); -1% in assay [6] (setting [7]); -6% in assay [6] (setting [8]); -2.45% in assay [6] (at 50.0 µM).

Turning to `Nc1c2c(=O)[nH]c(=O)c2c(N)c2c(=O)c3ccccc3c(=O)c12`, the growth inhibition was 36% in assay [1] (setting [7]); 53% in assay [1] (setting [8]); 78.2% (active) in assay [1] (at 50.0 µM); 21% in assay [2] (setting [7]); 47% in assay [2] (setting [8]); 35.8% in assay [2] (at 50.0 µM). Further, the growth inhibition in assay [3] (setting [7]) was 50%; in assay [3] (setting [8]), 72% (active); in assay [3] (at 50.0 µM) it was 38%; in assay [4] (setting [7]), -26%; in assay [4] (setting [8]), 41%; in assay [4] (at 50.0 µM), 34.5%. Further, the growth inhibition in assay [5] (setting [7]) was 21%; in assay [5] (setting [8]), 78% (active); in assay [5] (at 50.0 µM) it was 29.4%; in assay [6] (setting [7]) it was 30%; in assay [6] (setting [8]) it was 59%; in assay [6] (at 50.0 µM), 60.6%.

Turning to `CS(=O)(=O)OC1C(O)C(n2cnc3c(N)ncnc32)C(O)C(OS(C)(=O)=O)C1OS(C)(=O)=O` (stereo unspecified), the growth inhibition in assay [1] (setting [7]) was 0%; in assay [1] (setting [8]), -2%; in assay [1] (at 50.0 µM) it was 0.05%; in assay [2] (setting [7]) it was 1%; in assay [2] (setting [8]) it was -3%; in assay [2] (at 50.0 µM), 57.5%. The growth inhibition in assay [3] (setting [7]) was -2%; in assay [3] (setting [8]), -1%; in assay [3] (at 50.0 µM), 3.8%; in assay [4] (setting [7]), -1%; in assay [4] (setting [8]), 0%; in assay [4] (at 50.0 µM) it was -7.9%. In addition, the growth inhibition in assay [5] (setting [7]) is -1%; in assay [5] (setting [8]) it was -2%; in assay [5] (at 50.0 µM), 40%; in assay [6] (setting [7]), -1%; in assay [6] (setting [8]) it was -1%; in assay [6] (at 50.0 µM), 18.4%.

For the molecule `COc1ccc(-c2noc(=O)c3ccccc23)cc1`, the growth inhibition in assay [1] (setting [7]) is 11%; in assay [1] (setting [8]) it was 6%; in assay [1] (at 50.0 µM), -5.8%; in assay [2] (setting [7]), 5%; in assay [2] (setting [8]) it was 4%; in assay [2] (at 50.0 µM) it was -1.1%. Also, the growth inhibition in assay [3] (setting [7]) is 6%; in assay [3] (setting [8]), 4%; in assay [3] (at 50.0 µM) it was 3.4%; in assay [4] (setting [7]), 4%; in assay [4] (setting [8]) it was 3%; in assay [4] (at 50.0 µM) it was 64.2%. Further, the growth inhibition was -3% in assay [5] (setting [7]); -2% in assay [5] (setting [8]); 9.65% in assay [5] (at 50.0 µM); -1% in assay [6] (setting [7]); 1% in assay [6] (setting [8]); 1.35% in assay [6] (at 50.0 µM).

Regarding `C1=CC2C(c3cccc4ccccc34)O[C@H]2O1` (stereo partly specified), the growth inhibition in assay [1] (setting [7]) was 39%; in assay [1] (setting [8]), 99% (active); in assay [1] (at 50.0 µM), 98.8% (active); in assay [2] (setting [7]), 11%; in assay [2] (setting [8]), 99% (active); in assay [2] (at 50.0 µM), 98.5% (active). Besides, the growth inhibition in assay [3] (setting [7]) was 13%; in assay [3] (setting [8]) it was 99% (active); in assay [3] (at 50.0 µM), 98.8% (active); in assay [4] (setting [7]), 7%; in assay [4] (setting [8]) it was 98% (active); in assay [4] (at 50.0 µM), 98.8% (active). In addition, the growth inhibition is 3% in assay [5] (setting [7]); 99% (active) in assay [5] (setting [8]); 98.4% (active) in assay [5] (at 50.0 µM); 28% in assay [6] (setting [7]); 99% (active) in assay [6] (setting [8]); 98.3% (active) in assay [6] (at 50.0 µM).

Regarding `Cc1ccc(C)c(N2C/C(=N\NC(=O)CC#N)C(c3nc4ccccc4s3)C(=O)C2=O)c1` (stereo unspecified), the growth inhibition was 0% in assay [1] (setting [7]); 1% in assay [1] (setting [8]); 7.9% in assay [1] (at 50.0 µM); 0% in assay [2] (setting [7]); 2% in assay [2] (setting [8]); -0.3% in assay [2] (at 50.0 µM). In addition, the growth inhibition in assay [3] (setting [7]) is -3%; in assay [3] (setting [8]) it was -3%; in assay [3] (at 50.0 µM) it was -5.2%; in assay [4] (setting [7]), -3%; in assay [4] (setting [8]) it was -1%; in assay [4] (at 50.0 µM) it was 12.6%. The growth inhibition is 33% in assay [5] (setting [7]); 19% in assay [5] (setting [8]); -0.3% in assay [5] (at 50.0 µM); 1% in assay [6] (setting [7]); 1% in assay [6] (setting [8]); 20.9% in assay [6] (at 50.0 µM).
